Rows were chosen to be rich in hits. Some 7.3% of all compounds tested hit in one or more screens of this group.
KinaseGlo FLuc: Kinase-Glo luciferase inhibition (counter-screen); Q27757; Kinase-Glo luciferase, ATP luminescence, 8 min; Potency, µM (series often up to 38.3 µM), for the others: top-dose activity change, negative = inhibition, most hits filed as inhibitors; actives 0.28% (n = 200,000); AID 1379; note: % is set by controls: 0 for no effect and ±100 for the full control effect; nearly all actives have a fitted effect of over 60% in size
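Inhibition of Kinase-Glo luciferase light generation was assessed at 10 uM ATP in pH 7.2 imidazole buffer, with luminescence measured after eight minutes at ambient temperature.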
Rab9 promoter act: activators of Rab9 promoter | Huh7 Rab9 promoter-luciferase reporter, luminescence, 24 h | Potency, µM (titrated, usually from 9.22 µM), for the others: top-dose activation, negative = inhibition, actives largely listed as activators | actives 2.8% (n = 320,000); note: % of control where 0% means no effect; nearly all actives have a fitted effect of over 60% in size
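Using Huh7 cells stably transfected with Rab9 promoter–luciferase, compounds were incubated 24 h at 37 °C, 5% CO2; luciferase luminescence was read 10 min after reagent addition.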
FLuc counter: counter-screen for miR-21 project: firefly luciferase inhibitors or activators; P08659; purified FLuc, Km substrates, luminescence inhibition; Potency, µM (titrated, usually from 57.5 µM), for inactives: top-dose activity change, negative = inhibition, usual class: inhibitors; actives 6.9% (n = 360,000);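 note: plate controls were vehicle for no effect and reference inhibitor for full effect; nearly all actives have a fitted effect of over 55% in size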
Target sequence (P08659 whole entry, looked up): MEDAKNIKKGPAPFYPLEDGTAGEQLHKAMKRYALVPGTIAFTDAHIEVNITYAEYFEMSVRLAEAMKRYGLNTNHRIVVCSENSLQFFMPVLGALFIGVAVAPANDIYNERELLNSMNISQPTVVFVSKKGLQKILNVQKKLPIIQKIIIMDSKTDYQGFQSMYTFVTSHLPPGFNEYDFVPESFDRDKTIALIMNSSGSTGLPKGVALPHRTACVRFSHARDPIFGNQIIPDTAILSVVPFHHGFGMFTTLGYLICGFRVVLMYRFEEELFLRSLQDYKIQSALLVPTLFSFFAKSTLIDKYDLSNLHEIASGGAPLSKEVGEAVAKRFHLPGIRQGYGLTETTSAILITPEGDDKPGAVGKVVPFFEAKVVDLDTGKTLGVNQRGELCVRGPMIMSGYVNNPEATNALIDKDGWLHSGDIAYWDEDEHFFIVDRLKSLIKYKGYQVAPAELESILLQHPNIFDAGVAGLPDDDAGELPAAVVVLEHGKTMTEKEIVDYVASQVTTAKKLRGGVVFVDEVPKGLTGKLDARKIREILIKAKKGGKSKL
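Purified P. pyralis luciferase, 10 nM final, with Km-level 10 uM D-luciferin and 10 uM ATP in 50 mM Tris acetate pH 7.5, 10 mM Mg acetate, 0.01% Tween-20, 0.05% BSA; 6-point qHTS titration about 60 µM downward; luminescence read.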
ELG1 genotoxic: inducers of genotoxicity in HEK293T ELG1-luciferase cells; HEK293T ELG1-luciferase reporter, luminescence, 16 h; Potency, µM (series often up to 46 µM), without a hit: at the highest dose activity change, positive = activation, most hits filed as activators; actives 1.3% (n = 330,000); note: % of control where 0% means no effect; nearly all actives have a fitted effect of over 60% in size
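16 hr compound incubation (37 °C, 5% CO2) of HEK293T cells carrying luciferase-tagged ELG1; luciferase then measured by ONE-Glo luminescence after 30 min at RT.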
SMN2 splice enh: increases expression of the SMN2 splice variant; HEK293 SMN2-luciferase splicing reporter, luminescence, 30-36 h; Potency, µM (top dose mostly 46.1 µM), for inactives: top-dose activity change, positive = activation, hits mostly activators; actives 2.8% (n = 210,000); note: % of control where 0% means no effect; nearly all actives have a fitted effect of over 55% in size
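HEK293 cells carry an SMN2 […]–luciferase reporter in which exon 7 inclusion puts luciferase in frame. Cells were plated 10-12 h before compound addition, then incubated 30-36 h at 37C. ONE-Glo luminescence was read; sodium butyrate at 4.5 mM final served as control.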
NPC1 prom act: activators of NPC1 promoter. Huh7 NPC1 promoter luciferase reporter, 24 h. Potency, µM (top dose mostly 9.22 µM), inactives show at the highest dose activation, most hits filed as activators. actives 2.4% (n = 320,000); note: % of control where 0% means no effect; nearly all actives have a fitted effect of over 60% in size
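Quantitative HTS used a cell-based reporter: Huh7 cells stably bearing the NPC1 promoter upstream of luciferase were treated with compounds for 24 h, and promoter activation was read as luminescence.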
* hit, by the source's call; ? = inconclusive; . = not tested or not shown; [ ] = remark or other dose. Calls come from the whole dose curve; as a rule, active = well fitted curve in the direction sought with a large enough effect; inconclusive = small, poorly fitted or top-dose-only effect, or another doubt; inactive = no such curve, though single readings can be large; an effect the other way counts as inactive or inconclusive. Potency is the fitted concentration of half-maximal effect.

SMILES	KinaseGlo FLuc	Rab9 promoter act	FLuc counter	ELG1 genotoxic	SMN2 splice enh	NPC1 prom act
COC(=O)c1ccc(COc2ccc(NC(C)=O)cc2)o1	.	-1%	1%	2%	.	-6%
CCN1CCN(Cc2ccc(NC(=O)c3cc(NC(=O)c4cc(-c5ccc(OC)cc5)n[nH]4)cc(OC)c3)cc2C(F)(F)F)CC1	.	-2%	13µM*	8%	.	-2%
O=C1CCC/C(=N/NC(=O)c2sc3ccccc3c2Cl)C1	.	?	15µM*	12%	.	?
COC(=O)c1ccc(C(=O)OC)c(NC(=O)Nc2ccc3c(c2)OCO3)c1	4%	?	21µM*	15µM*	?	?
Cc1cccc(NC(=O)c2sc(C)nc2C)c1	-21%	?	24µM*	15%	?	?
O=C(Nc1ccc(Cl)cn1)c1ccccc1F	-12%	.	4.3µM*	.	16µM*	.
Nc1ccc(N=Nc2c(S(=O)(=O)O)cc3ccccc3c2S(=O)(=O)O)cc1	-6%[7.66 µM]	.	.	.	1%[9.22 µM]	.
CC(=O)c1ccc(N2CCN(C(=O)c3cc4cc5cc(C)ccc5nc4s3)CC2)cc1	.	.	2%	.	.	.
CC(C)(C)c1ccc(OCc2ccc(C(=O)N3CCOCC3)o2)cc1	-1%	?	15µM*	13%	.	?
Cc1ccc(S(=O)(=O)C(CNC(=O)C(=O)NCCc2ccc(Cl)cc2)c2cccs2)cc1 (configuration not stated)	.	.	-10%	.	.	.
Nc1ncnc2c1ncn2[C@H]1O[C@@H](CSCC[C@@H](N)C(=O)O)[C@H](O)[C@@H]1O	.	.	.	.	-2%	.
Cc1ccc(NC(=O)C(=O)N2CCCC2)cc1Cl	-1%	2.8µM*	2.1µM*	?	10µM*	3.2µM*
CCOc1ccc(N(C(=O)CC(C)C)S(=O)(=O)c2ccc3c(c2)oc(=O)n3C)cc1	.	.	-9%	.	-9%	.
CNC(=O)C1CCC(Cn2c(=O)[nH]c3ccsc3c2=O)CC1 (configuration not stated)	.	.	-2%	.	.	.
CC(C)c1cc(-c2nc(-c3ccc(Cl)cc3)no2)n[nH]1	.	.	9.5µM*	.	.	.
COc1cc(OC)cc(-c2nc3cc(C)ccc3o2)c1	?	27%	11µM*	16µM*	7.1µM*	8%
O=C(N=C1SCC(=O)N1c1ccccc1Cl)c1ccccc1	1%	2µM*	?	?	13µM*	?
COc1ccccc1-c1cc(C(=O)N/N=C/c2ccoc2)c2ccccc2n1	.	2%	?	2%	.	-2%
Cc1ccccc1C1=NC(c2ccc(F)cc2F)ON1 (configuration not stated)	-7%	24%	24µM*	11µM*	35%	1%
O=C(Nc1ccc2c(c1)OCCO2)c1cccc(S(=O)(=O)N2CCOCC2)c1	2%	4.5µM*	?	?	?	?
COc1ccc(-c2nc(CSCC(=O)N3CCN(c4ccccc4F)CC3)c(C)o2)cc1	.	.	-18%	.	-65%	.
COc1cc(/C=C/C(C)=O)cc(OC)c1OC	21%	-6%	0%	12%	-5%	1%
CS(=O)(=O)Nc1cccc(-c2cnc3ccccc3n2)c1	.	4.5µM*	19µM*	?	.	3.2µM*
Cc1ccc(CSc2ccc3nnc(CCNS(=O)(=O)c4ccc(C)cc4)n3n2)cc1	.	.	-3%	.	.	.
COc1ccc(C(=O)c2c(C)oc3ccc(O)cc23)cc1	.	-3%	-14%	-5%	.	-5%
O=S(=O)(c1ccccc1)c1nnn2c1nc(NCc1ccccc1)c1sccc12	.	.	0%	.	.	.
N#CC1=C(N)Oc2c(ccc3ccccc23)C1c1cccs1 (configuration not stated)	-1%	-12%	?	18µM*	17%	-3%

Screening results as filed in PubChem.
